An excerpt weighted towards active compounds, which were near 19% of everything screened.
DT40 TDP1 no CPT = qHTS for Inhibitors of human tyrosyl-DNA phosphodiesterase 1 (TDP1): qHTS in cells in absence of CPT; AID 686978, 2013; DT40 Tdp1-/- hTDP1 cells, no CPT, ATP luminescence, 48 h; Potency, µM (top dose mostly 46.2 µM), without a hit: at the top dose activity change, negative = growth inhibition, usual class: inhibitors; hit rate 15% among 420,000; note: potency is the fitted concentration of half-maximal effect; nearly all actives have a fitted effect of over 55% in size
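Compound effects on proliferation are scored in DT40 Tdp1-/-;hTDP1 cells in the absence of CPT. ATP levels (CellTiter-Glo luminescence) are recorded after a ≥48 hr, 37 °C incubation.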
IL1B secr inh = inflammasome signaling inhibition, IL-1 beta readout; hit rate 4.7% among 360,000; THP-1 LPS/ATP IL-1B secretion, AlphaLISA, 16 h; stronger effect = lower value; activity change, % at 57.5 µM; AID 743279; in the data active = activity change below about -50%; inconclusive = mostly about -30% to -49%
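Secreted IL-1B measured by AlphaLISA bead assay after 16 h compound exposure of THP-1 cells; compounds (final up to 57.5 uM) added 1 h before LPS (250 ng/mL) and ATP (1.25 mM) stimulation; lower signal means less secretion.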
HT1080NT lethal = kills 2HG-producing HT-1080-NT fibrosarcoma cells | AID 686970 | HT-1080-NT fibrosarcoma viability, CellTiter-Glo ATP luminescence, 48 h | Potency, µM (series often up to 46.1 µM), for the others: at the highest dose activity, negative = less viability, actives largely listed as cytotoxic | hit rate 1.6% among 360,000;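 note: NT is the 2HG producing partner of a matched IDH1 knockdown line; potency is the fitted concentration of half-maximal effect; 0% = DMSO-treated cells and -100% = media-only wells without cells; nearly all actives have a fitted effect of over 55% in size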
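Viability of the 2HG-overproducing fibrosarcoma line after 48 hours of compound exposure at 37 degrees C was determined by luminescence with CellTiter-Glo, and concentration-effect curves were then fitted and categorized.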
HT1080 IDH1KD tx = toxicity to HT-1080 IDH1 knockdown cells (counter line); HT-1080 IDH1 knockdown viability, ATP luminescence, 48 h; Potency, µM (series often up to 46.1 µM), without a hit: at the top dose activity, negative = toxicity, hits mostly cytotoxic; hit rate 2% among 360,000; AID 686971;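 note: potency is the fitted concentration of half-maximal effect; 0% = DMSO wells and -100% = cell-free medium wells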
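HT-1080-IDH1KD cells (IDH1 knocked down), 750/well in RPMI with 5% FBS, treated with compound 48 h at 37 degrees C. Viability by CellTiter-Glo luminescence, normalised to DMSO and no-cell wells; concentration-response curves classed.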
ELG1 DNA repair = blocks ELG1-dependent DNA repair in HEK293T cells; HEK293T ELG1-luciferase reporter, luminescence, 16 h; DNA damage induced by 5-fluorouridine; Potency, µM (top dose mostly 46.1 µM), for the others: top-dose activity change, negative = inhibition, actives largely listed as inhibitors; hit rate 2.3% among 330,000; note: potency is the fitted concentration of half-maximal effect; nearly all actives have a fitted effect of over 55% in size
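In this reporter screen, reduction of luminescence relative to DMSO vehicle indicated activity. Compounds and 5-fluorouridine were added together to 2,000 cells per well, incubated for 16 hr at 37 °C, then developed with ONE-Glo.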
TDP1 cell CPT = DT40-hTDP1 cell growth loss with CPT; chicken DT40 Tdp1-/-;hTDP1 cells + 20 nM CPT, ATP luminescence, 48 h; Potency, µM (titrated, usually from 46.2 µM), inactives show at the highest dose activity change, negative = growth inhibition, actives largely listed as inhibitors; hit rate 12% among 420,000; note: potency is the fitted concentration of half-maximal effect; nearly all actives have a fitted effect of over 55% in size
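Chicken DT40 Tdp1-/- cells stably complemented with human TDP1 were seeded at 400 cells/well in medium containing 20 nM camptothecin, exposed to pin-transferred compounds, and grown at 37 °C for at least 48 hr. Viability was read as ATP luminescence.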
Numbers without * were called inactive. Unless noted, calls come from the whole dose curve; as a rule, active = well fitted curve in the direction sought with a large enough effect; inconclusive = small, poorly fitted or top-dose-only effect, or another doubt; inactive = no such curve, though single readings can be large; an effect the other way counts as inactive or inconclusive. Unless noted, % is set by controls: 0 for no effect and ±100 for the full control effect.

What do the screens show for `O=C(Nc1ccn(CCCNCCN2CCOCC2)c(=O)n1)OCc1ccccc1`?
DT40 TDP1 no CPT: -93%; IL1B secr inh: 6; HT1080NT lethal: 1%; HT1080 IDH1KD tx: 0%; TDP1 cell CPT: -103%

How did COc1ccc(OC)c(Nc2c3ccccc3nc3ccccc23)c1 do in these assays?
DT40 TDP1 no CPT: 6.5µM*; IL1B secr inh: -84*; HT1080NT lethal: 5.8µM*; HT1080 IDH1KD tx: 4.6µM*; ELG1 DNA repair: 12µM*; TDP1 cell CPT: 5.2µM*

Results for COc1cccc(-c2cc3nc4c(c(NCC(C)(C)CN(C)C)n3n2)CCCC4)c1 ?
DT40 TDP1 no CPT: inconclusive; HT1080NT lethal: inconclusive; HT1080 IDH1KD tx: inconclusive; ELG1 DNA repair: -13%; TDP1 cell CPT: inconclusive

Results for CCCCNC(=O)C1CCCN(S(=O)(=O)c2c(C)noc2/C=C/c2cccs2)C1 (centres undefined) ?
DT40 TDP1 no CPT: 13µM*; IL1B secr inh: inconclusive; HT1080NT lethal: -7%; HT1080 IDH1KD tx: 9%; ELG1 DNA repair: inconclusive; TDP1 cell CPT: inconclusive

Results for Cc1cc(-c2nn(-c3ccccc3F)cc2CN(C)CC(O)CO)c(C)s1 (centres undefined) ?
DT40 TDP1 no CPT: -26%; IL1B secr inh: -10; HT1080NT lethal: 3%; HT1080 IDH1KD tx: -5%; ELG1 DNA repair: -24%; TDP1 cell CPT: -17%

How did Clc1ccc(CN2CCc3c([nH]c4ccccc34)C2)cc1Cl do in these assays?
DT40 TDP1 no CPT: 15µM*; IL1B secr inh: -70*; HT1080NT lethal: inconclusive; HT1080 IDH1KD tx: inconclusive; ELG1 DNA repair: inconclusive; TDP1 cell CPT: inconclusive

Results for COc1ccccc1OCCNC(=O)c1cc(C2CC2)nc2c1cnn2C(C)C ?
DT40 TDP1 no CPT: inconclusive; IL1B secr inh: 2; HT1080NT lethal: -9%; HT1080 IDH1KD tx: -4%; ELG1 DNA repair: 13µM*; TDP1 cell CPT: inconclusive

What do the screens show for `Cc1cc(Cl)ccc1OCC(=O)NCc1ccncc1`?
DT40 TDP1 no CPT: inconclusive; IL1B secr inh: -1; HT1080NT lethal: 9%; HT1080 IDH1KD tx: 10%; ELG1 DNA repair: inconclusive; TDP1 cell CPT: inconclusive

Results for O=C1CC(O)(C(F)F)Oc2ccc3ccccc3c21 (centres undefined) ?
DT40 TDP1 no CPT: inconclusive; IL1B secr inh: 15; HT1080NT lethal: -1%; HT1080 IDH1KD tx: 0%; ELG1 DNA repair: 16µM*; TDP1 cell CPT: -22%

What do the screens show for `CCOc1ccc(C(=O)NCC(=O)NCC(c2ccc(OC)cc2)N2CCOCC2)cc1OCC` (centres undefined)?
DT40 TDP1 no CPT: 7%; IL1B secr inh: -2; HT1080NT lethal: 5%; HT1080 IDH1KD tx: 9%; ELG1 DNA repair: -7%; TDP1 cell CPT: 9%

Results for COc1ccccc1NC(=O)CSc1nccn1Cc1ccc(F)cc1 ?
DT40 TDP1 no CPT: inconclusive; IL1B secr inh: 18; HT1080NT lethal: 3%; HT1080 IDH1KD tx: 2%; ELG1 DNA repair: 8%; TDP1 cell CPT: inconclusive

How did O=C(OCc1ccc(C(=O)c2ccccc2)cc1)c1cccc(-c2nnc(-c3ccccc3)o2)c1 do in these assays?
DT40 TDP1 no CPT: inconclusive; IL1B secr inh: -9; HT1080NT lethal: 4%; HT1080 IDH1KD tx: 7%; ELG1 DNA repair: -25%; TDP1 cell CPT: 16µM*

How did CC(C)CCNC(=O)C1CCC(CNS(=O)(=O)c2ccc(Cl)cc2)CC1 (centres undefined) do in these assays?
DT40 TDP1 no CPT: 2%; IL1B secr inh: 7; HT1080NT lethal: 0%; HT1080 IDH1KD tx: 0%; ELG1 DNA repair: inconclusive; TDP1 cell CPT: -3%

How did Cc1ccc(N=Cc2cc(Cl)cc(Cl)c2O)nc1 do in these assays?
DT40 TDP1 no CPT: -24%; IL1B secr inh: 60; HT1080NT lethal: 0%; HT1080 IDH1KD tx: -14%; ELG1 DNA repair: -12%; TDP1 cell CPT: inconclusive

Results for COc1ccc(OC)c(CNC(=O)C(C)n2c(C)c3cnn(-c4ccccc4)c(=O)c3c2C)c1 (centres undefined) ?
DT40 TDP1 no CPT: 12µM*; TDP1 cell CPT: inconclusive

Results for Cc1cccc(NC(=O)CN2CCN(C(=O)C(C)Oc3ccc(C#N)cc3)CC2)c1C (centres undefined) ?
DT40 TDP1 no CPT: -9%; IL1B secr inh: 0; HT1080NT lethal: -1%; HT1080 IDH1KD tx: -5%; ELG1 DNA repair: inconclusive; TDP1 cell CPT: -29%

How did CCn1c(C(=O)NCc2ccccc2Br)cc2oc3ccccc3c21 do in these assays?
DT40 TDP1 no CPT: -93%; HT1080NT lethal: -18%; HT1080 IDH1KD tx: inconclusive; TDP1 cell CPT: 21µM*

Results for C[C@H](NC(=O)c1nc[nH]c1C(=O)NCC(=O)OCc1ccccc1)c1ccccc1 ?
DT40 TDP1 no CPT: 18µM*; IL1B secr inh: 3; HT1080NT lethal: 0%; HT1080 IDH1KD tx: -1%; ELG1 DNA repair: -19%; TDP1 cell CPT: inconclusive

What do the screens show for `CCCCn1c(N)c(N(CCOC)C(=O)c2ccco2)c(=O)[nH]c1=O`?
DT40 TDP1 no CPT: -1%; IL1B secr inh: 5; HT1080NT lethal: 2%; HT1080 IDH1KD tx: 0%; ELG1 DNA repair: 14%; TDP1 cell CPT: 21%

How did Cc1sc(N)nc1C12CC3CC(CC(C3)C1)C2 do in these assays?
DT40 TDP1 no CPT: inconclusive; IL1B secr inh: -52*; HT1080NT lethal: 0%; HT1080 IDH1KD tx: -20%; ELG1 DNA repair: 8%; TDP1 cell CPT: 6%

How did CCCCCC(=O)N1C[C@H](n2cc(-c3ccc(F)cc3)nn2)[C@@H](O)C[C@@H]1c1ccc(OC)cc1 do in these assays?
DT40 TDP1 no CPT: -30%; IL1B secr inh: -9; HT1080NT lethal: 6%; HT1080 IDH1KD tx: 2%; TDP1 cell CPT: 2%

How did Cc1ccc(OCCCn2c(-c3ccc(Cl)cc3)nc3ccccc3c2=O)c(C)c1 do in these assays?
DT40 TDP1 no CPT: 0%; TDP1 cell CPT: -2%

What do the screens show for `CCOC(=O)c1cnc2cc(-c3ccc(Cl)cc3)nn2c1-c1ccccc1`?
DT40 TDP1 no CPT: 13µM*; TDP1 cell CPT: inconclusive

Results for CCOc1ccc2nc(N3C(=O)/C(=C/c4ccccc4)NC3=S)sc2c1 ?
DT40 TDP1 no CPT: inconclusive; IL1B secr inh: 20; HT1080NT lethal: 2%; HT1080 IDH1KD tx: 9%; ELG1 DNA repair: inconclusive; TDP1 cell CPT: 23µM*

What do the screens show for `CN(C)Cc1ccccc1-c1ccc2ncnc(NCc3ccccc3)c2c1`?
DT40 TDP1 no CPT: -21%; TDP1 cell CPT: inconclusive

Results for CCCCn1cnc2c(SCc3ccc([N+](=O)[O-])cc3)nc(N)nc21 ?
DT40 TDP1 no CPT: inconclusive; IL1B secr inh: 0; HT1080NT lethal: -1%; HT1080 IDH1KD tx: -1%; TDP1 cell CPT: 15µM*
